Laboratory results published in PubChem BioAssay AID1159580 (chemical genetic matrix, 2015).
About 2,000 (36%) of roughly 5,500 compounds were called active. About 18% were inconclusive and are not listed. The list shows a part of the results. A number with no mark means an inactive call. No stated cut-off is given here; in the data, active means normalized growth mostly below about 0.91 (no sharp cut-off); inconclusive means no clear call, values can overlap the other calls; inactive means mostly above about 0.92.

Assay: chemical genetic growth profiling, strain panel (AID 1159580);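 further: tested at 20 µM; growth read once vehicle control cultures reached saturation at 30 °C; 1 = growth at the plate median or of vehicle wells; lower values mean less growth of the strain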
Details: growth OD
[1] = S. cerevisiae deletion strains, locus YBR021W, strain FUR4, active compounds read low
[2] = S. cerevisiae deletion strains, locus YBR229C, strain ROT2, active compounds read low
[3] = S. cerevisiae deletion strains, locus YCL029C, strain bik1, active compounds read low
[4] = S. cerevisiae deletion strains, locus YDL035C, strain GPR1, active compounds read low
[5] = S. cerevisiae deletion strains, locus YDL074C, strain BRE1, active compounds read low
[6] = S. cerevisiae deletion strains, locus YDL101C, strain DUN1, active compounds read low
[7] = S. cerevisiae deletion strains, locus YDL134C, strain PPH21, active compounds read low
[8] = S. cerevisiae deletion strains, locus YDL185W, strain tfp1, active compounds read low
[9] = S. cerevisiae deletion strains, locus YDL192W, strain arf1, active compounds read low
[10] = S. cerevisiae deletion strains, locus YDR101C, strain arx1, active compounds read low
[11] = S. cerevisiae deletion strains, locus YDR162C, strain NBP2, active compounds read low
[12] = S. cerevisiae deletion strains, locus YDR318W, strain mcm21, active compounds read low
[13] = S. cerevisiae deletion strains, locus YDR388W, active compounds read low
[14] = S. cerevisiae deletion strains, locus YDR502C, strain sam2, active compounds read low
[15] = S. cerevisiae deletion strains, locus YEL061C, strain CIN8, active compounds read low
[16] = S. cerevisiae deletion strains, locus YER110C, active compounds read low
[17] = S. cerevisiae deletion strains, locus YER155C, strain BEM2, active compounds read low
[18] = S. cerevisiae deletion strains, locus YER167W, strain BCK2, active compounds read low
[19] = S. cerevisiae deletion strains, locus YGL078C, strain dbp3, active compounds read low
[20] = S. cerevisiae deletion strains, locus YGL086W, strain mad1, active compounds read low
[21] = S. cerevisiae deletion strains, locus YGL248W, strain PDE1, active compounds read low
[22] = S. cerevisiae deletion strains, locus YGR135W, strain pre9, active compounds read low
[23] = S. cerevisiae deletion strains, locus YGR229C, strain SMI1, active compounds read low
[24] = S. cerevisiae deletion strains, locus YGR252W, strain gcn5, active compounds read low
[25] = S. cerevisiae deletion strains, locus YHR030C, strain SLT2, active compounds read low
[26] = S. cerevisiae deletion strains, locus YHR079C, strain IRE1 (second series), active compounds read low
[27] = S. cerevisiae deletion strains, locus YHR094C, strain hxt1, active compounds read low
[28] = S. cerevisiae deletion strains, locus YHR129C, strain ARP1, active compounds read low
[29] = S. cerevisiae deletion strains, locus YHR200W, strain rpn10, active compounds read low
[30] = S. cerevisiae deletion strains, locus YIL066C, strain RNR3, active compounds read low
[31] = S. cerevisiae deletion strains, locus YIL073C, strain SPO22, active compounds read low
[32] = S. cerevisiae deletion strains, locus YIL125W, strain kgd1, active compounds read low
[33] = S. cerevisiae deletion strains, locus YIR030C, strain dcg1, active compounds read low
[34] = S. cerevisiae deletion strains, locus YJL095W, strain BCK1, active compounds read low
[35] = S. cerevisiae deletion strains, locus YJL134W, strain LCB3, active compounds read low
[36] = S. cerevisiae deletion strains, locus YJL168C, strain set2, active compounds read low
[37] = S. cerevisiae deletion strains, locus YJL187C, strain SWE1 (second series), active compounds read low
[38] = S. cerevisiae deletion strains, locus YKL009W, strain mrt4, active compounds read low
[39] = S. cerevisiae deletion strains, locus YKL068W, active compounds read low
[40] = S. cerevisiae deletion strains, locus YKL085W, strain MDH1 (second series), active compounds read low
[41] = S. cerevisiae deletion strains, locus YKL085W, strain MDH1, active compounds read low
[42] = S. cerevisiae deletion strains, locus YKR001C, strain vps1, active compounds read low
[43] = S. cerevisiae deletion strains, locus YLR039C, strain RIC1, active compounds read low
[44] = S. cerevisiae deletion strains, locus YLR058C, strain SHM2, active compounds read low
[45] = S. cerevisiae deletion strains, locus YLR102C, strain apc9, active compounds read low
[46] = S. cerevisiae deletion strains, locus YLR268W, strain sec22, active compounds read low
[47] = S. cerevisiae deletion strains, locus YLR371W, strain rom2, active compounds read low
[48] = S. cerevisiae deletion strains, locus YLR418C, strain cdc73, active compounds read low
[49] = S. cerevisiae deletion strains, locus YML016C, strain PPZ1, active compounds read low
[50] = S. cerevisiae deletion strains, locus YML032C, strain rad52, active compounds read low
[51] = S. cerevisiae deletion strains, locus YML124C, strain tub3, active compounds read low
[52] = S. cerevisiae deletion strains, locus YMR078C, strain ctf18, active compounds read low
[53] = S. cerevisiae deletion strains, locus YMR223W, strain ubp8, active compounds read low
[54] = S. cerevisiae deletion strains, locus YMR307W, strain GAS1, active compounds read low
[55] = S. cerevisiae deletion strains, locus YNL067W, strain RPL9B, active compounds read low
[56] = S. cerevisiae deletion strains, locus YNL233W, strain BNI4, active compounds read low
[57] = S. cerevisiae deletion strains, locus YNL250W, strain rad50, active compounds read low
[58] = S. cerevisiae deletion strains, locus YNL271C, strain bni1, active compounds read low
[59] = S. cerevisiae deletion strains, locus YNL298W, strain CLA4, active compounds read low
[60] = S. cerevisiae deletion strains, locus YNL307C, strain MCK1, active compounds read low
[61] = S. cerevisiae deletion strains, locus YNR052C, strain pop2, active compounds read low
[62] = S. cerevisiae deletion strains, locus YOL012C, strain htz1
[63] = S. cerevisiae deletion strains, locus YOL147C, strain pex11, active compounds read low
[64] = S. cerevisiae deletion strains, locus YOR061W, strain CKA2, active compounds read low
[65] = S. cerevisiae deletion strains, locus YOR069W, strain VPS5, active compounds read low
[66] = S. cerevisiae deletion strains, locus YOR136W, strain idh2, active compounds read low
[67] = S. cerevisiae deletion strains, locus YOR144C, strain elg1, active compounds read low
[68] = S. cerevisiae deletion strains, locus YOR184W, strain ser1, active compounds read low
[69] = S. cerevisiae deletion strains, locus YOR316C, strain cot1, active compounds read low
[70] = S. cerevisiae deletion strains, locus YPL241C, strain CIN2, active compounds read low
[71] = S. cerevisiae deletion strains, locus YPR119W, strain clb2, active compounds read low
[72] = S. cerevisiae deletion strains, locus YPR141C, strain kar3, active compounds read low
[73] = S. cerevisiae deletion strains, locus YPR163C, strain tif3, active compounds read low
[74] = S. cerevisiae deletion strains, locus YPR167C, strain met16, active compounds read low
[75] = S. cerevisiae deletion strains, strain wtn01, active compounds read low

Question: What does the source list for `C=C1C([C@]2(C)C(CC(=O)OC)[C@@](C)(COC(C)=O)OC(=O)C[C@@H]2OC(C)=O)[C@@H](OC=O)[C@H](OC(=O)C(OC(C)=O)C(C)CC)[C@@]2(C)[C@H](c3ccoc3)CC(=O)C12O` (some centres undefined)?
Answer: normalized growth (S. cerevisiae deletion strains, locus YAL013W, strain DEP1, active compounds read low): 1.03; normalized growth [1]: 1.03; normalized growth [2]: 1.01; normalized growth [3]: 1.03; normalized growth [4]: 1.01; normalized growth [5]: 1.04; normalized growth [6]: 1.03; normalized growth [7]: 1.03; normalized growth [8]: 1.03; normalized growth [9]: 1.03; normalized growth [10]: 1.01; normalized growth (S. cerevisiae deletion strains, locus YDR150W, strain NUM1, active compounds read low): 1.03; normalized growth [11]: 1.02; normalized growth [12]: 1.03; normalized growth [13]: 1.03; normalized growth [14]: 1.04; normalized growth [15]: 1.02; normalized growth [16]: 1.03; normalized growth [17]: 1.02; normalized growth [18]: 1.01; normalized growth [19]: 1.04; normalized growth [20]: 1.04; normalized growth [21]: 1.02; normalized growth [22]: 1.03; normalized growth [23]: 1.08; normalized growth [24]: 1.03; normalized growth [25]: 1.02; normalized growth [26]: 1.03; normalized growth [27]: 1.04; normalized growth [28]: 1.02; normalized growth [29]: 1.03; normalized growth [30]: 1; normalized growth [31]: 1.06; normalized growth [32]: 1.02; normalized growth [33]: 1.03; normalized growth [34]: 1.04; normalized growth [35]: 1.02; normalized growth [36]: 1.03; normalized growth [37]: 1.03; normalized growth [38]: 0.952; normalized growth [39]: 1.03; normalized growth [40]: 1.16 [resistant] (active); normalized growth [41]: 1.16 [resistant] (active); normalized growth (S. cerevisiae deletion strains, locus YKL190W, strain CNB1, active compounds read low): 1.01; normalized growth [42]: 1.03; normalized growth [43]: 1.09; normalized growth [44]: 1.01; normalized growth [45]: 1.03; normalized growth [46]: 1.02; normalized growth (S. cerevisiae deletion strains, locus YLR330W, strain CHS5, active compounds read low): 1.02; normalized growth [47]: 1.03; normalized growth [48]: 1.07; normalized growth [49]: 1.01; normalized growth [50]: 1.03; normalized growth [51]: 1.03; normalized growth [52]: 1.03; normalized growth [53]: 1.03; normalized growth [54]: 1.04; normalized growth [55]: 1.03; normalized growth [56]: 1.03; normalized growth [57]: 1.01; normalized growth [58]: 1.03; normalized growth [59]: 1.02; normalized growth [60]: 1.02; normalized growth [61]: 1.04; normalized growth [62]: 1.2; normalized growth [63]: 1.03; normalized growth [64]: 1.02; normalized growth [65]: 1.02; normalized growth [66]: 1.03; normalized growth [67]: 1.04; normalized growth [68]: 1.02; normalized growth [69]: 1.03; normalized growth [70]: 1.02; normalized growth [71]: 1.02; normalized growth [72]: 1.02; normalized growth [73]: 1.04; normalized growth [74]: 1.03; normalized growth [75]: 1.01; normalized growth (S. cerevisiae strains, strain wild type, active compounds read low): 1.03

Question: What does the source list for `C=C1C([C@]2(C)C(CC(=O)OC)[C@@](C)(COC(C)=O)OC(=O)C[C@@H]2OC(C)=O)[C@@H](OC=O)[C@H](OC(=O)C(O)C(C)CC)[C@@]2(C)[C@H](c3ccoc3)CC(=O)C12O` (some centres undefined)?
Answer: normalized growth [1]: 0.996; normalized growth [2]: 1; normalized growth [3]: 1.02; normalized growth [4]: 1.01; normalized growth [5]: 1.02; normalized growth [6]: 1.02; normalized growth [7]: 1.01; normalized growth [8]: 1.01; normalized growth [9]: 1.01; normalized growth [10]: 1; normalized growth [11]: 1.02; normalized growth [12]: 1.01; normalized growth [13]: 0.998; normalized growth [14]: 1.01; normalized growth [15]: 1; normalized growth [16]: 1.01; normalized growth [17]: 1.01; normalized growth [18]: 1; normalized growth [19]: 1.02; normalized growth [20]: 1; normalized growth [21]: 1.01; normalized growth [22]: 1.04; normalized growth [23]: 1.06; normalized growth [24]: 1.03; normalized growth [25]: 1.01; normalized growth [26]: 1.02; normalized growth [27]: 1.01; normalized growth [28]: 1.01; normalized growth [29]: 0.995; normalized growth [30]: 1.01; normalized growth [31]: 1.09; normalized growth [32]: 1; normalized growth [33]: 1.01; normalized growth [34]: 1.04; normalized growth [35]: 1.01; normalized growth [36]: 1.01; normalized growth [37]: 1.02; normalized growth [38]: 0.994; normalized growth [39]: 1.01; normalized growth [40]: 0.999; normalized growth [41]: 0.999; normalized growth [42]: 1.02; normalized growth [43]: 1.09; normalized growth [44]: 1.01; normalized growth [45]: 1.01; normalized growth [46]: 1; normalized growth (S. cerevisiae deletion strains, locus YLR342W, strain FKS1 (second series), active compounds read low): 1.01; normalized growth [47]: 1.01; normalized growth [48]: 1.03; normalized growth [49]: 1; normalized growth [50]: 0.991; normalized growth [51]: 1.01; normalized growth [52]: 1.02; normalized growth [53]: 1.01; normalized growth [54]: 1.1; normalized growth [55]: 1.02; normalized growth (S. cerevisiae deletion strains, locus YNL153C, strain GIM3, active compounds read low): 1.01; normalized growth [56]: 1.03; normalized growth [57]: 1.01; normalized growth [58]: 1.01; normalized growth [59]: 1.03; normalized growth [60]: 1.01; normalized growth (S. cerevisiae deletion strains, locus YNL322C, strain KRE1, active compounds read low): 1.01; normalized growth [61]: 1.01; normalized growth (S. cerevisiae deletion strains, locus YOL006C, strain TOP1, active compounds read low): 1.04; normalized growth [62]: 0.797; normalized growth [63]: 1.01; normalized growth [64]: 1; normalized growth [65]: 1.01; normalized growth [66]: 1; normalized growth [67]: 1; normalized growth [68]: 1.01; normalized growth [69]: 1.01; normalized growth [70]: 1.01; normalized growth [71]: 1.01; normalized growth [72]: 1.02; normalized growth [73]: 1.01; normalized growth [74]: 1.01; normalized growth [75]: 0.997
